High-throughput results deposited in PubChem by National Center for Advancing Translational Sciences (NCATS).
MmCpn inh = inhibitors of Methanococcus maripaludis chaperonin TRiC (MmCpn); purified Mm-Cpn ATPase, ADP Transcreener TR-FRET; Potency, µM (titrated, usually from 76.9 µM), actives largely listed as inhibitors; 330,000 tested, 0.031% active; further: nearly all actives have a fitted effect of over 80% in size
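ATP (10 uM final) was added to archaeal chaperonin (25 nM final) after 10 min exposure to test compound at 37°C; after 30 min further incubation, ADP was detected by competitive TR-FRET.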
GLS inhibitor = inhibitors of human glutaminase (GLS); GLS enzymatic activity, qHTS titration; AID 624170; O94925; Potency, µM (doses to about 45.5 µM), usual class: inhibitors; 410,000 tested, 0.21% active
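Compounds were pin-transferred onto hKGA, after which L-glutamine (1 mM solution) and a detection mix of glutamate oxidase, HRP and Amplex Red were added. Initial and 30 min RT fluorescence reads were collected.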
Glioma ERSR ind = ER stress response induction in glioma | U87-MG GRP78 promoter luciferase reporter, 16 h | Potency, µM, most hits filed as activators | 420,000 tested, 0.02% active; further: series mostly up to about 76 µM; nearly all actives have a fitted effect of over 35% in size
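Stably transfected U87-MG glioma cells carrying a GRP78-based luciferase sensor; 16 h compound incubation. Luminescence end-point read 10 min after Bright-Glo addition at room temperature.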
mIDH1 inhibitor = inhibitors of human mutant IDH1 R132H; IDH1-R132H enzyme, NADPH consumption, diaphorase/resazurin fluorescence; O75874; AID 602179; Potency, µM (series often up to 76.6 µM), hits mostly inhibitors; 390,000 tested, 0.093% active; further: nearly all actives have a fitted effect of over 65% in size
Target sequence (O75874 whole entry R132H, stated change not applied): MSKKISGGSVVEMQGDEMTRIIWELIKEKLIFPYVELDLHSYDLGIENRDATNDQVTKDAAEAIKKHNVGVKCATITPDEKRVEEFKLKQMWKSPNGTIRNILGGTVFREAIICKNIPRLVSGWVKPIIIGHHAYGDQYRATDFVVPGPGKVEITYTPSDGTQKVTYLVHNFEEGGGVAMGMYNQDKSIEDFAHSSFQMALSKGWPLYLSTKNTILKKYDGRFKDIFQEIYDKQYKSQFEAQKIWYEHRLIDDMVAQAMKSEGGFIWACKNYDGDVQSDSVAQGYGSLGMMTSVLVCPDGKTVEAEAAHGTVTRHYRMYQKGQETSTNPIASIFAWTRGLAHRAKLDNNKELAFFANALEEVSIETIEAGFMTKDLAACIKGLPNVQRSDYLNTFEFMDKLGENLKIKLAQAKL
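IDH1-R132H (0.5 ug/mL) preincubated 30 min with compound, then NADPH (0.016 mM) and alpha-KG (2 mM) added; 80 min at RT, pH 7.5. Remaining NADPH coupled via diaphorase/resazurin to fluorescence (540/590 nm); concentration-response curves normalized to no-enzyme control.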
CCT chaperon mod = modulators of cytosolic chaperonin (CCT/TRiC) activity. purified chaperonin ATPase assay, HTRF ADP detection, 30 min. activity change, % (no concentration beside the values), hits read low. 360,000 tested, 0.3% active. AID 651819; in the data active means activity change below about -30%
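We incubate TRiC, 40 or 20 nM final, with library compounds at 76 uM and 10 uM ATP for 30 min at 37 °C. ADP formed is detected with Transcreener HTRF reagents after 30 min at room temperature.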
Akt phos inh = inhibitors of Akt phosphorylation; AID 651550; 360,000 tested, 0.32% active; Neuro2A IGF-stimulated pAkt S473 HTRF, 20 min; hits give low values; activity change, % for hits at 50 µM; in the data active means activity change below about -80%; inconclusive means mostly about -51% to -80%
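Single-point screen (50 µM final compound) in Neuro2A cells stimulated 20 min with 6 nM IGF at 37 deg C. After lysis, Ser473-phosphorylated Akt read by HTRF (ex 330 nm, em 615/665 nm) as the 665/615 ratio.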
Resorufin autofl = interferes with resorufin fluorescence in IDH1 counter-screen. shares compounds with mIDH1 inhibitor. Resorufin detection reagent fluorescence interference, cell-free. inhibition of signal, % at 51.2 µM. 750 tested, under 10 active. AID 623980
IDH1 WT = wild-type IDH1 (human) inhibition counterscreen. shares compounds with mIDH1 inhibitor. WT IDH1 enzyme, NADPH diaphorase/resazurin fluorescence. Potency, µM (top dose mostly 115 µM), hits mostly inhibitors. 750 tested, 9% active; further: nearly all actives have a fitted effect of over 55% in size
Target sequence (O75874 whole entry, looked up): as the sequence (O75874 whole entry R132H, stated change not applied) above, with H132R counted along it
IDH1 R132H conf = confirmation of human mutant IDH1 inhibitors. shares compounds with mIDH1 inhibitor. IDH1 R132H enzyme, NADPH diaphorase/resazurin fluorescence. Potency, µM (series often up to 76.6 µM), usual class: inhibitors. 750 tested, 83% active. AID 624002; further: nearly all actives have a fitted effect of over 50% in size
Numbers stand for hits; - = inactive; ? = inconclusive; . = not tested or not shown. Shown are actives, neighbours in structure and some others; about 0.85% of the full set was active somewhere. Unless noted, the call rests on the fitted dose curve; in most records, active means well fitted curve in the direction sought with a large enough effect; inconclusive means small, poorly fitted or top-dose-only effect, or another doubt; inactive means no such curve, though single readings can be large; an effect the other way counts as inactive or inconclusive.

SMILES	MmCpn inh	GLS inhibitor	Glioma ERSR ind	mIDH1 inhibitor	CCT chaperon mod	Akt phos inh	Resorufin autofl	IDH1 WT	IDH1 R132H conf
CCOC(=O)c1c(NC(=O)/C=C/C(=O)O)sc(C)c1-c1ccc(C)c(C)c1	-	-	?	23.3µM	-	-	-	?	44.7µM
CCOC(=O)CSC1=NC(=O)/C(=C/c2ccc(OC)cc2)S1	-	-	-	52µM	-	-	-	?	45µM
CCOC(=O)c1cc(-c2ccc(/C=C3/C(=O)N(c4ccc(C(=O)O)cc4)N=C3C)o2)ccc1Cl	-	-	-	?	-	-	-	5µM	1.3µM
CC(C)C[C@@H](CN1CCC[C@@H]1CN1C(=O)C(=O)NC[C@@H]1Cc1ccccc1)N1C[C@H](Cc2ccc(O)cc2)N(CC2CCCCCC2)C(=O)C1=O	.	-	-	28.2µM	-	-	-	-	11.2µM
O=C(NCC1Cc2cc(-c3cncnc3)cc(Cl)c2O1)c1cccc(Cn2cccn2)c1 (configuration not stated)	.	.	-	.	.	.	.	.	.
CCCOC(=O)CSC1=C(C#N)C(c2ccccc2OC)C(C#N)C(=O)N1 (configuration not stated)	-	-	-	?	-	-	-	-	44.7µM
O=C(NC1CCCCC1)C(c1ccc(F)cc1)N(C(=O)c1cccs1)c1ccc2c(c1)OCO2 (configuration not stated)	-	-	-	?	-	-	-	-	7.9µM
CCOC(=O)c1c(NC(=O)CN2CCCCC2)sc2c1CCN(C(=O)OCC)C2	-	-	-	12µM	-	-	-	-	6.3µM
CC(NC(=O)C1CC1)c1nnc2n1CCN(Cc1cccc(F)c1F)CC2 (configuration not stated)	.	.	-	.	.	.	.	.	.
COc1ccc(C)cc1N(C(=O)c1snc(C(N)=O)c1N)C(C(=O)NC1CCCC1)c1ccc(F)cc1 (configuration not stated)	-	-	-	?	-	-	-	-	15.8µM
Cc1ccccc1/C=C/C(=O)c1ccc([N+](=O)[O-])o1	-	-	-	?	-	-	-	40µM	?
C#Cc1cccc(C(=O)NCc2nc(-c3cccc(NC(=O)c4ccccn4)c3)oc2C)c1	.	.	-	.	.	.	.	.	.
CCOc1ccccc1N(C(=O)c1snc(C(N)=O)c1N)C(C(=O)NC1CCCC1)c1cccs1 (configuration not stated)	-	-	-	?	-	-	-	-	?
CCCC(NC(=O)CCc1c(C)c2cc3c4c(oc3c(C)c2oc1=O)CCCC4)C(=O)O (configuration not stated)	-	-	-	41µM	-	-	-	-	28µM
CCC(C)NC(=O)CSC1=Nc2ccccc2C2=NC(CC(=O)NCc3ccccc3)C(=O)N12 (configuration not stated)	-	?	-	-	-	-	.	.	.
Cc1ccc(C(C(=O)NC2CCCCC2)N(Cc2ccco2)C(=O)C2COc3ccccc3O2)o1 (configuration not stated)	-	-	-	?	-	-	-	-	13µM
O=C(O)COc1ccc2c(c1)O/C(=C\c1cccs1)C2=O	-	-	-	-	-	-	.	.	.
CCOC(=O)c1ccc(N2C(=O)c3n[nH]c(-c4ccco4)c3C2c2ccc(O)c(OC)c2)cc1 (configuration not stated)	.	-	-	?	.	.	-	-	20µM
CCOC(=O)C1CCCN(C(=O)c2ccc3nc(-c4ccc(OC)c(OC)c4)c(-c4ccc(OC)c(OC)c4)nc3c2)C1 (configuration not stated)	-	-	-	-	-	-	.	.	.
O=C(NCc1nnc(SCc2ccccc2)n1-c1ccccc1)C12CC3CC(CC(C3)C1)C2	-	-	-	-	-	-	.	.	.
Cc1ccc2cc(CNC(C)CO)c(N3CCC(O)CC3)nc2c1 (configuration not stated)	.	.	-	.	.	.	.	.	.
CC(=O)Nc1ccccc1-c1nc(CNC(=O)c2ccc(-c3ccccc3F)cc2)c(C)o1	.	.	-	.	.	.	.	.	.
COc1ccccc1-c1ccnc(-n2ncc(C(=O)NC(C)(C)CO)c2C2CC2)n1	.	.	-	.	.	.	.	.	.
O=C(NC1CCCCC1)C(c1cccs1)N(C(=O)c1ccco1)c1ccc2c(c1)OCCO2 (configuration not stated)	-	-	-	?	-	-	-	-	?
O=C1NC[C@H](Cc2ccccc2)N(C[C@H]2CCCN2C[C@H](Cc2ccccc2)N2C[C@H](Cc3ccc(O)cc3)N(CC3CCCCCC3)C(=O)C2=O)C1=O	.	-	-	?	-	-	-	-	10µM
SMILES	MmCpn inh	GLS inhibitor	Glioma ERSR ind	mIDH1 inhibitor	CCT chaperon mod	Akt phos inh	Resorufin autofl	IDH1 WT	IDH1 R132H conf
COc1ccc(-c2cc(C(F)(F)F)c(C#N)c(SCC(=O)Nc3ccccc3F)n2)cc1	.	-	-	-	.	.	.	.	.
CC(C)c1ccc(S(=O)(=O)N2CCN(CCC(=O)Nc3ccc(N(C)C)cc3)CC2)cc1	-	-	-	46.5µM	-	-	-	-	22.4µM
O=C(N/N=C/c1ccccc1O)NC12CC3CC(CC(C3)C1)C2	-	-	-	-	-	-	.	.	.
O=C(Nc1ccccc1N1CCOCC1)c1ccccc1NS(=O)(=O)c1ccc(F)cc1	-	-	-	-	-	-	.	.	.
O=C(OCc1cc2ccccc2[nH]c1=O)c1ccco1	-	-	-	-	-	-	.	.	.
Cc1cnc(C)c(-c2ccc(F)c3c2OC(CNC(=O)/C=C/c2cccs2)C3)n1 (configuration not stated)	.	.	-	.	.	.	.	.	.
Cc1ccc([C@@H]2C3COCC=C3C(C#N)=C(N)C2(C#N)C#N)o1 (some centres not stated)	-	-	-	?	-	-	-	-	?
O=c1c2ccccc2nc2n1CCC2	-	?	-	16µM	-	-	-	?	-
Cc1cc(C)c(C#N)c(SCc2[nH]nc3c2C(c2ccc(F)cc2)C(C#N)=C(N)O3)n1 (configuration not stated)	-	-	-	?	-	-	-	?	31.6µM
CCn1c2ccccc2c2c3ncc4cccn4c3ccc21	?	-	-	?	-	-	-	44.7µM	14.1µM
CCc1ccc(CNC(=O)CN2C(=O)c3cccnc3Oc3ccc(Cl)cc32)cc1	.	-	-	?	.	.	-	-	-
Cc1ccc(OCCCSc2nc(-c3ccc(C(C)(C)C)cc3)nc3cc(=O)[nH]n23)cc1C	.	-	-	39.8µM	.	.	-	?	25.1µM
CC(C)(C)c1ccc(S(=O)(=O)N[C@H]2CC[C@@H](n3cc(C(=O)N4CCCC4)nn3)CC2)cc1	.	.	-	.	.	.	.	.	.
Cc1c(C#N)c(N)nc2c3c(sc12)NC(=O)CC3c1ccc(Cl)cc1 (configuration not stated)	-	-	-	29µM	-	-	-	-	16µM
